According to PubChem BioAssay (NCATS):
Inconclusive results are not listed. Entries that show only a call come without a potency. Calls of active or inactive are those of the source. Calls follow the shape of the dose curve; as a rule, active = well fitted curve in the direction sought with a large enough effect; inconclusive = small, poorly fitted or top-dose-only effect, or another doubt; inactive = no such curve, though single readings can be large; an effect the other way counts as inactive or inconclusive.

Assays:
[1] = S16 Schwann cell viability assay (CellTiter-Glo assay) (AID 624031);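 also: cellular ATP luminescence as a viability measure; nearly all actives have a fitted effect of over 70% in size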
Procedure, shortened: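 Untransfected S16 rat Schwann cells; compound 24 h, 37 °C/5% CO2; CellTiter-Glo ATP luminescence. % activity vs no-cell wells and DMSO controls (0%); concentration-effect curves classed by r2, response magnitude, activity.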

[2] = S16 Schwann cell PMP22 intronic element firefly luciferase assay (AID 624032); also: nearly all actives have a fitted effect of over 30% in size
Procedure, shortened: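 Luciferase reporter of PMP22 intronic-element expression in stably transfected S16 rat Schwann cells, read by ONE-Glo luminescence after 24 h compound exposure at 37 C. Activity scaled between DMSO (0%) and positive-control PTC124; concentration-effect curves quality-classified.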

AA1029 = assay: qHTS profiling for inhibitors of Plasmodium falciparum proliferation (AID 504749); also: nearly all actives have a fitted effect of over 60% in size; also: potency is read from the fitted curve at half-maximal effect; conditions: P. falciparum in erythrocytes, SYBR Green DNA, 72 h; series mostly up to 28.7 µM
Procedure, shortened: (§1)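 Infected RBCs, 0.3% parasitemia/2.5% Hct final; cpd 72 h, 37 C, 5% CO2; lysis buffer with saponin/triton/SYBR Green I, o/n RT dark; FI 485/535; norm. to artemisinin (0.29 uM) and DMSO.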

AS120 = assay: as above; conditions: P. falciparum in erythrocytes, SYBR Green DNA, 72 h; series mostly up to 28.7 µM
Procedure, shortened: as §1

ATS189 = assay: as above; conditions: P. falciparum in erythrocytes, SYBR Green DNA, 72 h; series mostly up to 28.7 µM
Procedure, shortened: as §1

C2A = assay: as above; conditions: P. falciparum in erythrocytes, SYBR Green DNA, 72 h; series mostly up to 28.7 µM
Procedure, shortened: as §1

CP185 = assay: as above; conditions: P. falciparum in erythrocytes, SYBR Green DNA, 72 h; series mostly up to 28.7 µM
Procedure, shortened: as §1

CP191 = assay: as above; conditions: P. falciparum in erythrocytes, SYBR Green DNA, 72 h; series mostly up to 28.7 µM
Procedure, shortened: as §1

CP194 = assay: as above; conditions: P. falciparum in erythrocytes, SYBR Green DNA, 72 h; series mostly up to 28.7 µM
Procedure, shortened: as §1

CP201 = assay: as above; conditions: P. falciparum in erythrocytes, SYBR Green DNA, 72 h; series mostly up to 28.7 µM
Procedure, shortened: as §1

CP211 = assay: as above; conditions: P. falciparum in erythrocytes, SYBR Green DNA, 72 h; series mostly up to 28.7 µM
Procedure, shortened: as §1

CP238 = assay: as above; conditions: P. falciparum in erythrocytes, SYBR Green DNA, 72 h; series mostly up to 28.7 µM
Procedure, shortened: as §1

CP252 = assay: as above; conditions: P. falciparum in erythrocytes, SYBR Green DNA, 72 h; series mostly up to 28.7 µM
Procedure, shortened: as §1

CP262 = assay: as above; conditions: P. falciparum in erythrocytes, SYBR Green DNA, 72 h; series mostly up to 28.7 µM
Procedure, shortened: as §1

CP297 = assay: as above; conditions: P. falciparum in erythrocytes, SYBR Green DNA, 72 h; series mostly up to 28.7 µM
Procedure, shortened: as §1

CP329 = assay: as above; conditions: P. falciparum in erythrocytes, SYBR Green DNA, 72 h; series mostly up to 28.7 µM
Procedure, shortened: as §1

DFO2036 = assay: as above; conditions: P. falciparum in erythrocytes, SYBR Green DNA, 72 h; series mostly up to 28.7 µM
Procedure, shortened: as §1

P93_24 = assay: as above; conditions: P. falciparum in erythrocytes, SYBR Green DNA, 72 h; series mostly up to 28.7 µM
Procedure, shortened: as §1

TAB109 = assay: as above; conditions: P. falciparum in erythrocytes, SYBR Green DNA, 72 h; series mostly up to 28.7 µM
Procedure, shortened: as §1

TAB113 = assay: as above; conditions: P. falciparum in erythrocytes, SYBR Green DNA, 72 h; series mostly up to 28.7 µM
Procedure, shortened: as §1

Structure (SMILES) | Potency [1] | Potency [2] | Potency (AA1029) | Potency (AS120) | Potency (ATS189) | Potency (C2A) | Potency (CP185) | Potency (CP191) | Potency (CP194) | Potency (CP201) | Potency (CP211) | Potency (CP238) | Potency (CP252) | Potency (CP262) | Potency (CP297) | Potency (CP329) | Potency (DFO2036) | Potency (P93_24) | Potency (TAB109) | Potency (TAB113)
N[C@@H](Cc1ccccc1)C(=O)O | inactive | inactive | inactive | inactive | inactive | inactive | inactive | inactive | inactive | inactive | inactive | inactive | inactive | inactive | inactive | inactive | inactive | inactive | inactive | inactive
O=C(O)[C@@H](O)[C@@H](O)[C@H](O)[C@H](O)CO | inactive | inactive | inactive |  |  | inactive | inactive |  | inactive | inactive | inactive | inactive | inactive | inactive | inactive | inactive |  | 10 µM (active) | 10 µM (active) | 
C[C@]12CC[C@H]3c4ccc(O)cc4CC[C@@H]3[C@H]1CC[C@@H]2OP(=O)(O)O | inactive | inactive | inactive | inactive | inactive | inactive | inactive | inactive | inactive | inactive | inactive | inactive | inactive | inactive | inactive | inactive | inactive | inactive | inactive | inactive
CC1(C)[C@@H]2CC[C@]1(C)[C@@H](OC(=O)CSC#N)C2 | inactive | inactive | inactive | inactive | inactive | inactive | inactive | inactive | inactive | inactive | inactive | inactive | inactive | inactive | inactive | inactive | inactive | inactive | inactive | inactive
